PPC-1+TRAIL kill: compounds killing PPC-1 cancer cells with TRAIL present (potentiator screen, no TRAIL-free arm) | PPC-1 cells + TRAIL, ATPLite viability luminescence | AID 1443 | 220,000 tested, 0.41% active | cell killing (% activity), % at 4 µM or 5 µM;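 active = cell killing above 50% in the first pass at 4 µM, then a duplicate retest at 5 µM averaging 50% or more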;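 also: plate controls were cells with TRAIL plus DMSO for no effect and medium-only wells lacking cells for full effect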
C8 TRAIL sens: sensitizes caspase-8 expressing cells to TRAIL; NB7+C8 cells + TRAIL, ATPlite viability luminescence; inhibition (viability loss, TRAIL sensitization), % at 10 µM; 360,000 tested, 1% active; AID 624354;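 active = compounds causing at least 50% loss of cell viability in the single-dose screen, relative to plate controls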
SENP8 block-1: SENP8 (human) protease inhibition | recombinant SENP8, Nedd8 substrate fluorescence | Q96LD8 | inhibition, % at 20 µM | 360,000 tested, 0.64% active; in the data active = inhibition mostly above about 40%, no sharp cut-off; inactive = mostly below about 27%
SENP8 block-2: inhibitors of human SENP8 protease; Q96LD8; inhibition, % at 10 µM; 330,000 tested, 1.2% active; purified SENP8, Z-RLRGG-aminoluciferin cleavage, luminescence; in the data active = inhibition above about 50%
SENP6 inh: inhibitors of human SENP6 protease. Q9GZR1. Recombinant SENP6 catalytic domain, aminoluciferin luminescence. inhibition, % at 10 µM. 330,000 tested, 1.8% active. AID 2599;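 active = inhibition above about 50% at the single tested dose, limit read from the data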;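 also: plate controls were DMSO wells with enzyme for no effect and DMSO wells lacking enzyme for full effect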
Target sequence (Q9GZR1 628-1112 limits assumed): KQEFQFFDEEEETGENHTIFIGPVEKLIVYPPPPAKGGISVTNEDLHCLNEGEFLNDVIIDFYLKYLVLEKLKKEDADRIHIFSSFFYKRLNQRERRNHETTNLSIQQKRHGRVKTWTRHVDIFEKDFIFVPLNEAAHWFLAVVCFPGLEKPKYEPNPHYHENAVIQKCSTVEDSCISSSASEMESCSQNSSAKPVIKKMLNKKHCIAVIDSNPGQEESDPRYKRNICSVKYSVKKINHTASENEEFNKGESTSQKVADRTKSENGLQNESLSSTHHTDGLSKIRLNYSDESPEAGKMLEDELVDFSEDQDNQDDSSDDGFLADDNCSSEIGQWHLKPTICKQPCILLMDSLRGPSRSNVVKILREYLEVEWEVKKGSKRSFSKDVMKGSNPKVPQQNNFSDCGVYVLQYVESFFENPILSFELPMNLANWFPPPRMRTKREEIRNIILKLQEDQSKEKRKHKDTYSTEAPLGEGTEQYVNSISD
SENP7 block: inhibitors of human SENP7 protease. Q9BQF6. recombinant SENP7, Z-RLRGG-aminoluciferin luminescence, 40 min. inhibition, % at 5 µM. 330,000 tested, 1.5% active;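 active = inhibition above about 50% at the single test dose, limit read from the data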;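 also: plate controls were DMSO with enzyme for no effect and no enzyme buffer wells for full effect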
SENP8 conf: confirmation of human SENP8 protease inhibitors; shares compounds with SENP7 block; Recombinant SENP8, Z-RLRGG-aminoluciferin luminescence, 60 min; inhibition, % at 12.5 µM; 6,200 tested, 40% active; AID 488912;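 active = mean inhibition across replicates above about 50%, limit read from the data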
SENP6 confirm: human SENP6 inhibition, confirmed. shares compounds with SENP7 block. recombinant SENP6, Z-RLRGG-aminoluciferin luminescence. inhibition, % at 12.5 µM. 6,200 tested, 58% active. AID 488915
SENP7 confirm: confirmation of human SENP7 protease inhibitors; shares compounds with SENP7 block; 6,200 tested, 69% active; recombinant SENP7, Z-RLRGG-aminoluciferin luminescence, 40 min; inhibition, % at 12.5 µM
Casp3 select: selectivity test for SENP inhibitors: human caspase-3 inhibition; inhibition, % at 12.5 µM; 6,200 tested, 60% active; AID 488918; shares compounds with SENP7 block; purified caspase-3, Z-DEVD-aminoluciferin luminescence, 60 min;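 active = mean inhibition above about 50%, limit read from the data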;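 also: plate controls were enzyme with DMSO for no effect and wells without caspase-3 for full effect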
Target sequence (P42574 28-227 limits assumed): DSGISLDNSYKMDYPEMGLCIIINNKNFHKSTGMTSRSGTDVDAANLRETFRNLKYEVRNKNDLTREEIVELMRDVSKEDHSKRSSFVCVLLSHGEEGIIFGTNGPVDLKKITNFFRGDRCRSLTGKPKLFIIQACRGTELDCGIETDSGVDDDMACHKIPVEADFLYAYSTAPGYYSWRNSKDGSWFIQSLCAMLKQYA
Luc interf: counter-screen for SENP inhibitors: luminescence interference | shares compounds with SENP7 block | Pre-incubated SENP8/Z-RLRGG-aminoluciferin, luciferase luminescence interference | inhibition, % at 12.5 µM | 6,200 tested, 39% active | AID 488919;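 active = mean inhibition above about 50% when retested at one dose, limit read from the data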;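 also: plate controls were DMSO wells with completed reaction for no effect and substrate without enzyme for full effect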
Numbers without * were called inactive. An excerpt weighted towards active compounds, which were near 3% of everything screened.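 The calls were made as follows, unless noted: active = mean inhibition above about 50% in the one-dose retest (limit read from the data); inactive = the rest.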

How did CCNC(=O)COC(=O)c1ccc(-c2nc3ccccc3s2)s1 do in these assays?
PPC-1+TRAIL kill: 29.2; C8 TRAIL sens: 10.9; SENP8 block-1: -388.2; SENP8 block-2: 96.3*; SENP6 inh: 96.5*; SENP7 block: 98.7*; SENP8 conf: 87.4*; SENP6 confirm: 95.6*; SENP7 confirm: 100.9*; Casp3 select: 92.6*; Luc interf: 10.9

How did C[C@H](CO)N1C[C@H](C)[C@@H](CN(C)C(=O)NC2CCCCC2)Oc2c(NC(=O)c3ccncc3)cccc2C1=O do in these assays?
C8 TRAIL sens: 2.3; SENP8 block-1: 13.5; SENP8 block-2: 1.2; SENP6 inh: -4.6; SENP7 block: -2.0

What do the screens show for `CC(C)OC(=O)CSc1ncnc2c1cnn2-c1ccccc1`?
PPC-1+TRAIL kill: 1.6; C8 TRAIL sens: -2.2; SENP8 block-1: -25.4; SENP8 block-2: 18.9; SENP6 inh: 33.2; SENP7 block: 51.7*; SENP8 conf: 14.8; SENP6 confirm: 17.8; SENP7 confirm: 25.7; Casp3 select: 28.4; Luc interf: 7.4

How did CC(=O)Oc1ccccc1/C=C/c1nc2ccccc2c(=O)o1 do in these assays?
C8 TRAIL sens: 81.6*; SENP8 block-1: -41.3; SENP8 block-2: 65.5*; SENP6 inh: 75.6*; SENP7 block: 66.1*; SENP8 conf: 77.4*; SENP6 confirm: 74.1*; SENP7 confirm: 89.7*; Casp3 select: 93.8*; Luc interf: 56.6*

How did CCCCSc1nnc(-c2cc3c(C(F)(F)F)nn(C)c3s2)n1C do in these assays?
PPC-1+TRAIL kill: 9.4; C8 TRAIL sens: -9.9; SENP8 block-1: -63.1; SENP8 block-2: -7.0; SENP6 inh: -26.5; SENP7 block: -10.4

Results for O=C(O)c1ccc(Nc2cnc3ccccc3n2)cc1 ?
PPC-1+TRAIL kill: 9.0; C8 TRAIL sens: -5.5; SENP8 block-1: -70.4; SENP8 block-2: 88.1*; SENP6 inh: 92.9*; SENP7 block: 96.6*; SENP8 conf: 91.6*; SENP6 confirm: 92.3*; SENP7 confirm: 100.5*; Casp3 select: 96.8*; Luc interf: 86.7*

Results for Cc1ccc(C)c(NC(=O)c2cc3ccccn3n2)c1 ?
PPC-1+TRAIL kill: 5.4; C8 TRAIL sens: 20.0; SENP8 block-1: 3.9; SENP8 block-2: 27.3; SENP6 inh: 56.1*; SENP7 block: 33.3; SENP8 conf: 35.4; SENP6 confirm: 36.4; SENP7 confirm: 73.6*; Casp3 select: 71.8*; Luc interf: 59.5*

How did CCCc1cc(C(=O)Nc2cccc(Cl)c2)no1 do in these assays?
PPC-1+TRAIL kill: 25.9; C8 TRAIL sens: -1.3; SENP8 block-1: 5.3; SENP8 block-2: 90.2*; SENP6 inh: 97.5*; SENP7 block: 92.7*; SENP8 conf: 94.5*; SENP6 confirm: 95.7*; SENP7 confirm: 101.6*; Casp3 select: 91.7*; Luc interf: 89.7*

How did CC(=O)c1cccc(-c2ccc3c(=O)[nH]c(Nc4ccccc4)cc3c2)c1 do in these assays?
C8 TRAIL sens: -8.6; SENP8 block-1: 6.3; SENP8 block-2: 96.6*; SENP6 inh: 99.4*; SENP7 block: 95.0*; SENP8 conf: 95.0*; SENP6 confirm: 97.4*; SENP7 confirm: 94.9*; Casp3 select: 97.4*; Luc interf: 16.4

How did Cc1noc(C)c1NC(=O)N(C)C[C@H]1OCc2cn(nn2)CCCC(=O)N([C@@H](C)CO)C[C@@H]1C do in these assays?
C8 TRAIL sens: 3.8; SENP8 block-1: 2.9

How did Cc1ccc2[nH]c(O)c(N=Nc3ccccc3C)c2c1 do in these assays?
C8 TRAIL sens: 10.1; SENP8 block-1: -47.3; SENP8 block-2: -15.6; SENP6 inh: -38.4; SENP7 block: -6.0

What do the screens show for `CC1(C2CC2)NC(=O)N(CC(=O)Nc2ccccc2C#N)C1=O` (stereo unspecified)?
C8 TRAIL sens: -9.1; SENP8 block-1: 8.5; SENP8 block-2: 6.8; SENP6 inh: 3.6; SENP7 block: -10.8

What do the screens show for `Cc1ccc(NC(=O)c2cnccn2)cc1`?
PPC-1+TRAIL kill: 4.2; C8 TRAIL sens: 8.9; SENP8 block-1: 11.9; SENP8 block-2: 10.2; SENP6 inh: 14.0; SENP7 block: 20.6

Results for CCOc1ccc(OCC)c(NC(=O)CCSCCc2ccccn2)c1 ?
PPC-1+TRAIL kill: 7.7; C8 TRAIL sens: 0.3; SENP8 block-1: 4.2; SENP8 block-2: 1.3; SENP6 inh: 5.7; SENP7 block: -1.8

How did CC(C)Cc1nnc(NC(=O)CCC(=O)NC2CCCC2)s1 do in these assays?
C8 TRAIL sens: -9.9; SENP8 block-1: 0.5; SENP8 block-2: 2.4; SENP6 inh: 4.9; SENP7 block: 1.3

How did c1ccc(CSc2ncnc3c2cnn3-c2ccccc2)cc1 do in these assays?
PPC-1+TRAIL kill: -16.2; C8 TRAIL sens: -5.3; SENP8 block-1: -4.6; SENP8 block-2: 54.5*; SENP6 inh: 71.0*; SENP7 block: 71.7*; SENP8 conf: 8.6; SENP6 confirm: 7.1; SENP7 confirm: 18.8; Casp3 select: 4.6; Luc interf: 7.9

How did O=C(Nc1nc2ccccc2n1CCN1CCCC1)C1CCCCC1 do in these assays?
PPC-1+TRAIL kill: 10.3; C8 TRAIL sens: 13.9; SENP8 block-1: 22.4; SENP8 block-2: -6.3; SENP6 inh: -15.0; SENP7 block: -7.8

How did O=C(N/N=C/c1ccc2nccnc2c1)c1ccc(Br)cc1 do in these assays?
PPC-1+TRAIL kill: 23.4; C8 TRAIL sens: -0.8; SENP8 block-1: -17.5; SENP8 block-2: 0.0; SENP6 inh: -2.9; SENP7 block: -3.2

What do the screens show for `Cc1ccc2nc(-c3ccc(O)cc3)oc2c1`?
C8 TRAIL sens: 79.4*; SENP8 block-1: -407.0; SENP8 block-2: 85.5*; SENP6 inh: 84.9*; SENP7 block: 74.5*; SENP8 conf: 83.9*; SENP6 confirm: 83.8*; SENP7 confirm: 94.3*; Casp3 select: 67.7*; Luc interf: 24.2

Results for CCCCCCn1ccc(=N)cc1 ?
PPC-1+TRAIL kill: 14.4; C8 TRAIL sens: 22.1; SENP8 block-1: 21.1; SENP8 block-2: -3.0; SENP6 inh: 13.6; SENP7 block: -3.1

What do the screens show for `Cc1cc(C)n2nc(C(=O)OCC(=O)NCc3ccc(Cl)cc3)nc2n1`?
C8 TRAIL sens: 7.5; SENP8 block-1: 3.8; SENP8 block-2: -15.2; SENP6 inh: -6.3; SENP7 block: -10.6

High-throughput results deposited in PubChem BioAssay by Sanford-Burnham Center for Chemical Genomics.
